Only some compounds are listed: those with a hit (about 4.2% of all), similar ones and a draw of the others.
PLK1 PBD block – PLK1 (human) polo-box domain binding inhibition | P53350 | hit rate 2.8% among 360,000 | Plk1 PBD binding of FITC phosphopeptide, fluorescence polarization | Potency, µM, inactives show max response, negative = inhibition, usual class: inhibitors; also: potency is read from the fitted curve at half-maximal effect; series mostly up to about 57 µM; nearly all actives have a fitted effect of over 65% in size
ALOX12 inh – blocks human arachidonate 12S-lipoxygenase | P18054 | purified 12hLO, xylenol orange hydroperoxide absorbance | Potency, µM (doses to about 108 µM), without a hit: top-dose activity change, negative = inhibition, hits mostly inhibitors | hit rate 1.1% among 580,000 | AID 1671190; also: potency is read from the fitted curve at half-maximal effect
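Hydroperoxide product was detected by ferrous iron/xylenol orange as the 573 to 405 nm absorbance ratio. Arachidonic acid at 40 uM (final) was turned over for 30 min at room temperature by 150 nM human 12hLO, pH 7.0 Hepes buffer, after 15 min compound preincubation.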
Sfp inh – blocks B. subtilis Sfp PPTase activity; Q9F4F7; Biochemical Sfp PPTase activity, qHTS; Potency, µM, for inactives: largest response in the series, negative = inhibition, most hits filed as inhibitors; hit rate 3.5% among 310,000; AID 1490;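 also: the enzyme is Sfp with the accession as filed and its product quenches rhodamine fluorescence; potency is read from the fitted curve at half-maximal effect; 0% = enzyme reaction without inhibitor and -100% = no enzyme wells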
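Buffer: 50 mM Hepes-Na pH 7.6, 10 mM MgCl2, 0.01% Nonidet P-40, 0.01% BSA. Enzyme 15 nM, pre-exposed to compound 15 min; substrates then added and fluorescence change tracked over 30 min.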
VDR inhibitor – blocks the human vitamin D receptor | P11473 | VDR-SRC2-3 peptide fluorescence polarization, 2 h | Potency, µM, for inactives: max response, negative = inhibition, hits mostly inhibitors | hit rate 0.93% among 400,000; also: potency is read from the fitted curve at half-maximal effect
Target sequence (P11473 whole entry, looked up): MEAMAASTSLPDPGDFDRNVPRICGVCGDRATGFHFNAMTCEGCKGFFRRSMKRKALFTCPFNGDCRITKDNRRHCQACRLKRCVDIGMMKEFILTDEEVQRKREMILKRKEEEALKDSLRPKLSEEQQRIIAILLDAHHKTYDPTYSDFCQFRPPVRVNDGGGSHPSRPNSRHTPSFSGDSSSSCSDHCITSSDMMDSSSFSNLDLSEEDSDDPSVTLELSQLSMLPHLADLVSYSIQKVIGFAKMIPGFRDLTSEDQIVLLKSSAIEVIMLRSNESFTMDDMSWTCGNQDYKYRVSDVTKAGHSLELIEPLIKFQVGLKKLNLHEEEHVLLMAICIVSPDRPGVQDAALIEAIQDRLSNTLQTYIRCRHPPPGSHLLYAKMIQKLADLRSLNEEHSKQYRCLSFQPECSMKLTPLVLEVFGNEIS
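Fluorescence polarization assay of small-molecule disruption of VDR binding to coregulator peptide SRC2-3. Compounds and controls pin-transferred, then read after 2 h incubation at ambient room temperature.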
Sfp inh conf – confirmation of Bacillus subtilis Sfp PPTase inhibitors. shares compounds with Sfp inh. Sfp PPTase enzymatic assay, qHTS titration. Potency, µM (doses to about 114 µM), for the others: at the highest dose activity change, negative = inhibition, hits mostly inhibitors. hit rate 79% among 380;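 also: potency is read from the fitted curve at half-maximal effect; plate controls were uninhibited Sfp reaction for no effect and no enzyme control for full effect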
Target sequence (Q9F4F7 whole entry, looked up): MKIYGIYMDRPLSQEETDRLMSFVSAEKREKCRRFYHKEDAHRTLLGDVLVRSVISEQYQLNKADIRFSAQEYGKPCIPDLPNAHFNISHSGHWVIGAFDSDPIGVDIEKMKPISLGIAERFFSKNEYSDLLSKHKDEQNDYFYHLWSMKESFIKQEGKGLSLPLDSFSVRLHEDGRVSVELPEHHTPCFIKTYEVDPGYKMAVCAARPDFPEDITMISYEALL
Sfp gel assay – Inhibits Bacillus subtilis Sfp phosphopantetheinyl transferase | shares compounds with Sfp inh | purified Sfp, gel-based phosphopantetheinylation read-out | Potency, µM, usual class: inhibitors | hit rate 20% among 210;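 active = potency below 100 µM; inconclusive = dose-dependent response but potency above 100 µM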;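 also: band intensities scaled against SCH202676 control wells before curve fitting; potency is an IC50 for inhibitors of Sfp transfer activity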
* marks the source's active call; other numbers are inactive results; i = inactive; ? = inconclusive; . = no result given; ! = not confirmed by another sample; [ ] = remark or other dose. Unless noted, calls follow the shape of the dose curve; as a rule, active = well fitted curve in the direction sought with a large enough effect; inconclusive = small, poorly fitted or top-dose-only effect, or another doubt; inactive = no such curve, though single readings can be large; an effect the other way counts as inactive or inconclusive. Unless noted, % is scaled to controls: 0 for no effect and ±100 for the full control effect.

SMILES | PLK1 PBD block | ALOX12 inh | Sfp inh | VDR inhibitor | Sfp inh conf | Sfp gel assay
CC(C)(Oc1ccc(CCNC(=O)c2ccc(Cl)cc2)cc1)C(=O)O | -11.1% | -3.9% | 21.6% | 5.5% | . | .
Cc1cc(O)c(C2=Nc3ccccc3SC(c3ccc(Cl)cc3)C2)c(=O)o1 (stereo not given) | -25.7% | -8.9% | 14.1µM* | ? | 52.7µM* | ?
N[C@@H](Cc1ccc(O)c(O)c1)C(=O)O | -7.7% | ? | 39.8µM* | -3.8% | -6.4%[53.7 µM] | ?
CC(N)(C(=O)O)c1ccc(P(=O)(O)O)cc1 (stereo not given) | . | 6.9% | -0.4% | -1.5% | . | .
O=C(CC(Nc1ccc(F)cc1)C(=O)O)c1ccccc1 (stereo not given) | -21.8% | -22.5% | 2.24µM* | ? | 14.8µM* | i
CCOC(=O)c1cc(C)n(-c2ccccc2)c1C | -13.0% | ? | 5.3% | 4.1% | . | .
COC(=O)c1ccc2nc(-c3ccccc3)c(Cc3ccccc3)n2c1 | . | 0.0% | . | . | . | .
Cc1cccc(C)c1OCc1cc(=O)n2c(-c3ccccc3)csc2n1 | . | ? | . | -20.0% | . | .
O=C(N/N=C/c1ccc(N2CCCCC2)o1)C(O)(c1ccccc1)c1ccccc1 | . | . | 8.91µM* | . | 37.3µM* | .
O=C(CSc1nc2scc(-c3ccco3)c2c(=O)n1-c1ccccc1)NCC1CCCO1 (stereo not given) | -3.9% | -23.8% | 1.26µM* | -4.8% | 41.8µM* | .
CCOC(=O)CSC1=N/C(=C\c2cccnc2)C(=O)N1c1ccc(OC)cc1 | 2.0% | -15.9% | 5.2% | -0.9% | . | .
COC(=O)c1[nH]c2ccccc2c1NC(=O)Oc1ccccc1 | ? | ? | 11.2µM* | 7.5% | ? | .
C=CCN1C(c2cccc(C(F)(F)F)c2)=CS/C1=C(/C#N)c1nnc(N2CCOCC2)n1-c1ccccc1 | -12.2% | ? | -29.1% | -27.9% | . | .
c1cncc(-c2nc(-c3ccco3)cs2)c1 | -16.2% | ? | 7.94µM* | -13.8% | 14.8µM* | .
CC(NC(=O)c1ccc(Br)o1)c1ccc(C(F)(F)F)cc1 (stereo not given) | . | -26.4% | . | . | . | .
CCOC(=O)c1c(C)[nH]c(C2=NNC(=NC3CC3)SC2)c1C | 29.9µM* | . | 7.08µM* | 8.91µM* | 41.8µM* | .
Cn1c(SCC(=O)c2cc3ccccc3o2)nnc1-c1ccccc1 | ? | -27.3% | 12.6µM* | ? | 52.7µM* | .
O=C(NC(=S)NCc1ccncc1)c1ccccc1 | -18.1% | -6.9% | -1.5% | 3.3% | . | .
S=C(Nc1ccc(Cl)cc1Cl)Nc1ccccc1Oc1ccccc1 | -5.3% | . | ? | 19.9% | . | .
OC(CN(c1ccccc1)c1ccccc1)Cn1cnc2ccccc21 (stereo not given) | 2.3% | 0.0% | 4.8% | -2.4% | . | .
COc1ccc(-c2csc3nc(-c4ccccc4C)oc(=O)c23)cc1OC | . | -21.9% | . | -21.1% | . | .
COC(=O)c1sc2nc(-c3ccccc3)c3c(c2c1N)CCCC3 | -10.0% | 0.0% | -16.7% | -4.5% | . | .
CCOC(=O)c1c(NC(=O)c2ccccc2)sc2c1CCc1ccccc1-2 | 6.7µM* | -24.1% | 1.26µM* | 70.8µM* | 13.2µM* | .
CCc1ccc(OCc2ccccc2C(=O)Nc2ccc3nc(C)cc(N)c3c2)cc1 | . | ? | 12.6µM* | 43.8% | 46.9µM* | .
NNc1nncc2ccccc12 | . | ? | 5.01µM*! | -6.8% | ? | 74.5µM*
SMILES | PLK1 PBD block | ALOX12 inh | Sfp inh | VDR inhibitor | Sfp inh conf | Sfp gel assay
Cc1cc(Nc2cccc(Cl)c2)nc(NCc2ccccc2)n1 | -14.9% | ? | 15.8µM* | -19.7% | 59.1µM* | ?
NC(=O)c1c(NC(=O)C2CCCO2)sc2c1CCCC2 (stereo not given) | 10.6µM* | ? | 1.26µM* | -27.6% | 13.2µM* | .
CC(=O)c1ccc(NC(=O)c2cc(Cl)sc2Cl)cc1 | 1.1% | -13.0% | 17.1% | -2.1% | . | .
CC1=CSC2=NC(=O)/C(=C\c3cccn3-c3ccc([N+](=O)[O-])cc3)C(=N)N12 | -3.5% | -10.9% | 1µM* | -13.2% | 37.3µM* | i
CCOC(=O)c1ccc(NC(=O)C(=O)NCc2ccc(/C=C(/C#N)C(=O)NCCOC)o2)cc1 | 5.5% | -0.6% | 4.4% | -17.5% | . | .
COc1ccc(N(CC(=O)N2CCOCC2)S(C)(=O)=O)c(OC)c1 | 21.2µM* | 9.4% | 11.7% | ? | . | .
COCCN1CC2(CCCN(C(=O)Nc3ccc4c(c3)OCO4)C2)CCC1=O (stereo not given) | . | 14.6% | . | . | . | .
COC(=O)C1=C(O)/C(=C\c2ccc(CNC(=O)C(=O)Nc3ccc(C)c(C)c3)o2)N=C1C | -18.3% | ? | ? | -4.0% | . | .
COC(=O)c1ccc(-c2nc(O)c(C)s2)cc1 | 7.52µM* | ? | 14.1µM* | 79.4µM* | 46.9µM* | .
Clc1ccccc1CSc1nc2ccncc2[nH]1 | ? | -28.5% | 56.2µM* | -13.6% | ? | ?
CN1CCC(=C2c3ccccc3C=Cc3ccccc32)CC1 | 0.3% | ? | 44.7µM*! | -19.9% | 83.5µM* | i
ONc1cccnc1-n1nc(C(F)(F)F)cc1C(F)(F)F | . | . | 8.91µM* | . | 14.8µM* | .
COC(=O)C(C)Sc1nnc(CSc2ncccn2)n1-c1ccc(Cl)cc1 (stereo not given) | . | -0.3% | . | . | . | .
O=C(O)C1CNCCN(C(=O)c2nc3ccc(F)cc3[nH]2)C1 (stereo not given) | . | 114.3% | . | . | . | .
CCC(=O)Nc1sc2c(c1C#N)CCC(C(C)(C)C)C2 (stereo not given) | . | 37.2% | . | . | . | .
C[C@@](Cc1ccc(O)c(O)c1)(NN)C(=O)O | -21.0% | ? | 20µM*! | ? | ? | 6.17µM*
Cc1cnc(CNc2ncncc2-c2ccoc2)cn1 | . | ? | -17.1% | ? | . | .
COC(=O)c1cc(=O)c(O)c2c(O)c(O)ccc2c1 | . | . | 31.6µM* | 22.4µM* | 9.37µM* | i
Cn1nnc(NC(=S)NC(=O)c2ccco2)n1 | -23.0% | ? | 6.31µM* | 2.5% | ? | i
CC1CCCC(NC(=O)COC(=O)CSc2ccc3ccccc3c2)C1C (stereo not given) | -16.8% | -7.7% | -2.4% | -6.7% | . | .
COc1ccc(NC(=O)Cc2ccc(Cl)c(Cl)c2)cn1 | -14.3% | 274.0% | 7.8% | -15.5% | . | .
O[C@@H]1CCN2Cc3ccccc3N=C12 | . | ? | 2.82µM* | 3.55µM* | 2.1µM* | 0.69µM*

Source: PubChem BioAssay
